Compound activity deposited in PubChem by National Center for Advancing Translational Sciences (NCATS).
The list is not random: actives were taken first. Their share in the collection is about 6.9%.
JMJD2A Tudor: JMJD2A Tudor domain (human) inhibition. Potency, µM (doses to about 114 µM), for the others: at the top dose activity change, negative = inhibition, most hits filed as inhibitors. hit rate 4.4% among 390,000. AlphaScreen JMJD2A-Tudor / H3K4me3 peptide binding. O75164; note: % is set by controls: 0 for no effect and ±100 for the full control effect; nearly all actives have a fitted effect of over 50% in size
L3MBTL1 inh: L3MBTL1 (human) inhibition; Q9Y468; AlphaScreen L3MBTL1–H3K9me1 peptide binding; Potency, µM (titrated, usually from 57.1 µM), inactives show top-dose activity, negative = inhibition, hits mostly inhibitors; hit rate 0.66% among 230,000; note: % is set by controls: 0 for no effect and ±100 for the full control effect; nearly all actives have a fitted effect of over 60% in size
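First, the protein-peptide complex forms for 30 min at room temperature (L3MBTL1 50 nM, biotinylated H3K9me1 peptide 75 nM). Next, compounds are pin-transferred and incubated 30 min. Finally, AlphaScreen beads are added and read after 30 min.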
PLK1 PBD block: PLK1 (human) polo-box domain binding inhibition; P53350; Plk1 PBD binding of FITC phosphopeptide, fluorescence polarization; Potency, µM, for the others: max response, negative = inhibition, actives largely listed as inhibitors; hit rate 2.8% among 360,000; note: series mostly up to about 57 µM; % is set by controls: 0 for no effect and ±100 for the full control effect; nearly all actives have a fitted effect of over 65% in size
BAZ2B inh: inhibitors of human BAZ2B bromodomain; hit rate 4.4% among 360,000; Potency, µM (top dose mostly 114 µM), without a hit: top-dose activity change, negative = inhibition, hits mostly inhibitors; AID 504333; AlphaScreen BAZ2B-H3K14Ac peptide displacement; note: % is set by controls: 0 for no effect and ±100 for the full control effect; nearly all actives have a fitted effect of over 60% in size
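In this displacement format the biotinylated H3(5-23) peptide acetylated at Lys14 serves as ligand at 50 nM, with BAZ2B at 50 nM in PBS pH 7.4 containing 0.01% Tween-20. Donor and acceptor beads are 10 ug/mL final.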
VDR inh: blocks the human vitamin D receptor. P11473. VDR-SRC2-3 peptide fluorescence polarization, 2 h. Potency, µM, for the others: max response, negative = inhibition, most hits filed as inhibitors. hit rate 0.93% among 400,000; note: % is set by controls: 0 for no effect and ±100 for the full control effect
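The screen uses fluorescence polarization to detect compounds that interfere with recruitment of the SRC2-3 coactivator peptide to VDR; plates are read after 2 h at room temperature.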
HP1b binding inh: inhibitors of HP1-beta chromodomain binding to methylated histone tails. AlphaScreen HP1-beta / biotin-H3K9me3 peptide binding. Potency, µM (highest dose often 114 µM), for inactives: at the top dose activity change, negative = inhibition, hits mostly inhibitors. hit rate 0.56% among 390,000; note: nearly all actives have a fitted effect of over 70% in size
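HP1-beta protein (50 nM final) preincubated 30 min at room temperature with biotinylated H3(1-18)K9me3 peptide (50 nM) in PBS pH 7.4, 0.01% Tween-20, then compound added for 30 min. AlphaScreen streptavidin donor/nickel chelate acceptor beads (10 ug/mL final), 30 min dark, luminescence read.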
* marks the source's active call; other numbers are inactive results; ? = inconclusive; . = no result shown; [ ] = dose if it differs, or a comment. Calls come from the whole dose curve; as a rule, active = well fitted curve in the direction sought with a large enough effect; inconclusive = small, poorly fitted or top-dose-only effect, or another doubt; inactive = no such curve, though single readings can be large; an effect the other way counts as inactive or inconclusive. Potency is the fitted concentration of half-maximal effect.

SMILES	JMJD2A Tudor	L3MBTL1 inh	PLK1 PBD block	BAZ2B inh	VDR inh	HP1b binding inh
COc1ccc(Cl)cc1NC(=O)CN1CCN(Cc2ccccc2)CC1	-20%	0%[2.29 µM]	4%	0%	-11%	33%
CCOC(=O)c1noc2nc(C)n(Cc3ccc([N+](=O)[O-])cc3)c(=O)c12	20µM*	.	.	-14%	-4%	-3%[57 µM]
CCOC(=O)c1cc(S(=O)(=O)Nc2ccccc2OCC)[nH]n1	50µM*	.	.	50µM*	3%	-1%[57 µM]
O=C(Cn1c(=O)oc2cc(S(=O)(=O)N3CCCCC3)ccc21)Nc1cccc(Cl)c1	-9%	.	.	?	-8%	22%
CCN1CCN(CC(=O)N/N=C/c2ccc(F)cc2F)CC1	2.8µM*	6%	4%	50µM*	-11%	?
O=C(Nc1nc2ccc(F)cc2s1)c1nc(S(=O)(=O)Cc2ccccc2)ncc1Cl	?	.	.	-18%	?	30%
CCCCn1c(-c2ccc(S(=O)(=O)N3CCOCC3)cc2)csc1=Nc1ccccc1	?	.	.	?	-3%	?
COc1cccc(NC(=O)CN(C)C(C)C(=O)N2CCCCC2)c1 (stereo not drawn)	0.32µM*	-4%	-10%	.	20%	?
CC1(C(=O)NS(=O)(=O)c2ccccc2OC(F)(F)F)CCN1C(=O)c1ccco1 (stereo not drawn)	.	.	-8%	.	.	.
COc1ccc(CNC(=O)c2sc3nc4n(c(=O)c3c2C)CCCCC4)cc1	89µM*	.	.	16µM*	-9%	3%
O=S(=O)(c1ccccc1)N1CCN(S(=O)(=O)c2ccccc2)C1	0%	7%	-2%	7%	0%	38%
CCOC(=O)c1ccc(-n2c(CCC(=O)O)ccc2-c2ccc(Br)cc2)cc1	?	.	.	50µM*	?	?
O=C(O)C(Cc1ccccc1)N1C(=O)/C(=C/C=C/c2ccco2)SC1=S (stereo not drawn)	10µM*	1.3µM*	2.7µM*	8.9µM*	53%	10µM*
COCCn1c(=O)c(-c2ccc(F)cc2)nc2cnc(Nc3cccc(OC)c3)nc21	.	.	.	.	-17%	.
Cc1noc(C)c1-c1nccc(NC2CC2)n1	.	.	.	.	50µM*	.
O=C(OCC#CCSc1nnc(-c2cccc3ccccc23)o1)c1ccc(SC(F)(F)F)cc1	23%	.	.	.	.	.
Cc1cccc(S(=O)(=O)N2CCN(S(=O)(=O)c3ccc4c(c3)OCCO4)CC2)c1	-14%	.	.	.	.	.
CCOC(=O)C1=C(C)N=C2SCCC(=O)N2C1c1ccc(OCc2ccccc2)c(OC)c1 (stereo not drawn)	-27%	.	.	-19%	-9%	26%
Cc1c(C)n(Cc2ccc(F)cc2)c2ccc(C(=O)NCCCN3CCOCC3)cc12	45µM*	.	-15%	28µM*	8%	?
CCCC(c1c(C)n(C)n(-c2ccccc2)c1=O)c1c(C)n(C)n(-c2ccccc2)c1=O	?	-3%	2.4µM*	.	-24%	?
O=C(C1CCC1)N1CCc2cc(S(=O)(=O)NCCc3ccccc3)ccc21	-15%	.	.	.	-12%	27%
CCOC(=O)c1c(NC(=O)c2cc(-c3cccc(OC)c3)on2)sc2c1CCCC2	3%	.	.	-1%	79µM*	?
CC1=C(C)NC(=S)SC1	-22%	9%	27µM*	-3%	-15%	-15%
O=C(Cn1cc(S(=O)(=O)Cc2ccc(F)cc2)c2ccccc21)NCCc1ccccc1	?	.	.	-36%	4%	-19%
Cc1ccc(NC(=O)CN(C)C(=O)COc2cccc3cccnc23)cc1	?	?	-3%	50µM*	-6%	3%
SMILES	JMJD2A Tudor	L3MBTL1 inh	PLK1 PBD block	BAZ2B inh	VDR inh	HP1b binding inh
O=C(O)CC1NCCc2ccccc21 (stereo not drawn)	-8%[11.4 µM]	3%	30µM*	-12%	-12%	13%
CCN(CC)C(=O)c1sc2nc(-c3ccncc3)[nH]c(=O)c2c1C	-5%	12%	-13%	-2%	0%	38%
CCc1ccccc1NC(=S)N1CCNC(=O)C1CC(=O)OC (stereo not drawn)	45µM*	-2%	21µM*	-14%	-18%	-1%
COc1ccc(CN(CC(=O)NC2CCCC2)C(=O)c2csnn2)cc1	-1%	.	-1%	6%	-3%	-15%
COc1ccc(S(=O)(=O)c2ccccc2)cc1NS(=O)(=O)c1cccc(C(=O)O)c1	?	0%	-9%	?	-10%	3%
CC1CCCN(C2=C(NS(=O)(=O)c3ccc(Br)cc3)C(=O)c3ccccc3C2=O)C1 (stereo not drawn)	3.5µM*	.	?	3.5µM*	-22%	?
CC(=O)c1cccc(NC(=O)CCc2c(C)nc3nc(CN)nn3c2C)c1	?	.	.	50µM*	0%	21%
CCN1C(=O)[C@H]2[C@@H](c3ccc(-c4ccc(C(C)=O)cc4)cc3)N3CCC[C@@]3(C(=O)OC)[C@H]2C1=O	-27%	4%	1%	-2%	-26%	28%
Cc1cc(=O)[nH]c2nnc(SCc3cccc(C(F)(F)F)c3)n12	-11%	.	.	?	10%	55%
CCn1c(CSc2nc(C)cs2)nc2cc(S(=O)(=O)N(C)C)ccc21	-29%[57.1 µM]	-1%	27µM*	7%	5%	-7%
CCCCc1cc(=O)oc2cc(C)c3c(C(C)(C)C)coc3c12	28%	.	.	-20%	6%	4%
COc1ccc(/C=C\c2nc(O)c([N+](=O)[O-])c(=O)[nH]2)cc1O	-21%	.	2%	-25%	-23%	-10%
CC1=C(C#N)C(=O)N(C2CCS(=O)(=O)C2)C(=O)/C1=C\c1ccco1 (stereo not drawn)	.	.	.	7.1µM*	.	.
Cc1ccc(S(=O)(=O)N2CCN(C(=O)N(C)C)CC2)cc1C	-12%	.	-6%	-1%	2%	29%
O=C(Nc1cccc(F)c1)c1ccc2oc(=O)n(Cc3ccccc3)c2c1	-9%	.	.	-6%	4%	17%
C=CCn1c(SCc2ccc(Cl)cc2)nc2c1c(=O)[nH]c(=O)n2C	-16%	1%	-14%	-35%	-26%	24%
Cc1ccccc1C(=O)NCC(c1cccnc1)N1CCc2ccccc21 (stereo not drawn)	-15%	.	.	6%	6%	30%
